Bioassay records (PubChem BioAssay)
RGS16-Gao = RGS16-Galphao interaction regulator (human); binding response (% of control), % at 10 µM; actives 0.38% (n = 220,000); O15492+P09471; bead-based flow cytometry RGS16-Galphao binding, fluorescence; actives lie on both sides; AID 1441;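 note: Galphao activated by GDP with aluminum fluoride before binding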
RGS8-Gao reg = human RGS8-Galphao interaction regulation; multiplexed bead flow cytometry, RGS8-Galphao binding; actives lie on both sides; response (percent of control binding), % at 10 µM; actives 0.34% (n = 220,000); AID 1423; in the data active = response below about 60% or above about 140%; inactive = in between;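 note: Galphao activated as the GDP aluminium fluoride complex binding bead-coupled RGS8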
Target sequence (P09471 whole entry, looked up): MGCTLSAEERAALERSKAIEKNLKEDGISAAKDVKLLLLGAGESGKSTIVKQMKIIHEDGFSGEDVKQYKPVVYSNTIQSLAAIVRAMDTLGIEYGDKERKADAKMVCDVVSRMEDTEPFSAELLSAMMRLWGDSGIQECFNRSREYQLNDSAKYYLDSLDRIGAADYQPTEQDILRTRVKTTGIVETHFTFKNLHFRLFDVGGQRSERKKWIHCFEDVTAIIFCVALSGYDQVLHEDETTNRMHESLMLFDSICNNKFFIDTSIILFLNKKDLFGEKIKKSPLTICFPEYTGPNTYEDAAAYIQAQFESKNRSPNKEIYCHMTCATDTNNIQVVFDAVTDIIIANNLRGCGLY
Avidin bead fluor = avidin bead compound fluorescence profile | AID 1775 | actives 0.38% (n = 220,000) | Avidin beads, compound fluorescence 488/530 nm, flow cytometry; stronger effect = higher value | fluorescence (KMESF) at 10 µM; in the data active = fluorescence above about 47
RGS7-Gao = modulates binding of RGS7 to human Galphao; Multiplexed bead flow cytometry; actives lie on both sides; actives 0.35% (n = 220,000); binding response (% of control), % at 10 µM; AID 1439; in the data active = binding response below about 49% or above about 150%; inconclusive = no clear call, values can overlap the other calls; inactive = in between;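 note: fluorescent Galphao held in activated GDP-AlF4 state binding bead-coupled RGS7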
GSH bead fluor = GSH bead compound fluorescence profile. GSH beads flow cytometry, compound fluorescence 488/530 nm; stronger effect = higher value. fluorescence (KMESF) at 10 µM. actives 0.25% (n = 190,000); in the data active = fluorescence above about 89;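 note: glutathione beads carrying GST-tagged Bcl family fusion proteins plus one bare bead set; values are compound well signal with DMSO vehicle wells as background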
RGS4-Gao reg = modulates binding of RGS4 to human Galphao; P09471; Multiplexed bead flow cytometry; actives lie on both sides; binding response (% of control), % at 10 µM; actives 0.33% (n = 220,000); AID 1415; in the data active = binding response below about 49% or above about 150%; inactive = in between;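 note: fluorescent Galphao activated with aluminum fluoride binding bead-coupled RGS4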
RGS-Gao = modulates binding between human RGS4 and Galphao; shares compounds with RGS16-Gao; multiplexed bead flow cytometry, RGS–Galpha-o binding; RGS4–Galpha-o binding response, % at 10 µM; actives 99% (n = 1,600); AID 1504;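 note: fluorescently labeled Galpha-o bound to GDP with aluminium fluoride binding biotinylated RGS beads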
Biotin-avidin = interferes with biotinylated probe binding to avidin beads; AID 1783; 1,700 tested, under 10 active; inhibition, % at 10 µM; shares compounds with RGS16-Gao; streptavidin beads, fluorescein-biotin binding, flow cytometry;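 active = inhibition above 50%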;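 note: median green fluorescence of gated singlet beads compared with DMSO control wells; 0% = DMSO wells and 100% = complete loss of bead fluorescence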
RGS8-Gao confirm = RGS8-Galphao interaction regulation, single point confirmation; shares compounds with RGS16-Gao; bead-based flow cytometry RGS8-Galphao binding, fluorescence; actives lie on both sides; binding response (% of control), % at 10 µM; actives 3% (n = 1,700); AID 1836; in the data active = binding response below about 72% or above about 130%; inactive = in between;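 note: Galphao activated as GDP AlF4 complex before binding bead RGS8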
RGS7-Gao single = confirmation of regulators of human RGS7-Galphao interaction. shares compounds with RGS16-Gao. actives 7.8% (n = 1,700). bead-based flow cytometry RGS7-Galphao binding; actives lie on both sides. response (percent of control binding), % at 10 µM. AID 1837; in the data active = response below about 75% or above about 130%; inactive = in between;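 note: fluorescent Galphao activated with GDP and aluminum fluoride binding bead-coupled RGS7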
RGS16-Gao single = confirmation of regulators of human RGS16-Galphao interaction | shares compounds with RGS16-Gao | bead-based flow cytometry, RGS16-Galphao binding; actives lie on both sides | response (% of control binding), % at 10 µM | actives 4% (n = 1,700) | AID 1838; in the data active = response below about 74% or above about 130%; inactive = in between;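 note: Galphao activated as the GDP aluminium fluoride complex binding bead-coupled RGS16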
RGS4-Gao confirm = RGS4-Galphao interaction regulation, single point confirmation. shares compounds with RGS16-Gao. RGS4-Galphao binding, multiplexed bead flow cytometry; actives lie on both sides. binding response (% of control), % at 10 µM. actives 4% (n = 1,700); in the data active = binding response below about 74% or above about 130%; inactive = in between
RGS19-Gao conf = RGS19-Galphao interaction regulation, single point confirmation; shares compounds with RGS16-Gao; bead-based flow cytometry RGS19-Galphao binding; actives lie on both sides; response (percent of control binding), % at 10 µM; actives 5% (n = 1,700); AID 1841; in the data active = response below about 50% or above about 160%; inactive = in between;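 note: 100% = no compound control and 0% = blank background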
Starred values were filed as active, the others as inactive; ? = inconclusive; . = no result given; [ ] = dose if it differs, or a comment. Sampled rows, rich in hits. Any-hit rate of the full collection: about 1.2%. Unless noted, the rule behind the calls is not given here.

SMILES	RGS16-Gao	RGS8-Gao reg	Avidin bead fluor	RGS7-Gao	GSH bead fluor	RGS4-Gao reg	RGS-Gao	Biotin-avidin	RGS8-Gao confirm	RGS7-Gao single	RGS16-Gao single	RGS4-Gao confirm	RGS19-Gao conf
COc1cccc(NC(=O)c2ccccc2-c2nc(-c3ccc(F)cc3)no2)c1	.	.	.	.	33	.	.	0	100	97	103	102	98
CCOc1ccccc1OCCCC(=O)N1CCN(S(=O)(=O)c2cccc(F)c2)CC1	91	95	8	100	8	88	.	.	.	.	.	.	.
Cc1[nH]c2ccccc2c1/C=N/NC(=S)NCc1ccccc1	159	106	34	?	17	159*[activator]	.	1	110	226*[activator]	146*[activator]	165*[activator]	294*[activator]
CN(C)CCC(=O)c1cccc(Br)c1	94	102	9	95	18	93	.	.	.	.	.	.	.
CCOC(=O)NNC(=S)Nc1c(C)n(C)n(-c2ccccc2)c1=O	100	101	6	?	.	98	.	.	.	.	.	.	.
CCc1nccn1S(=O)(=O)c1cc(OC)c(Cl)cc1OC	77	12*	-4	-76*	12	-222*	.	-1	101	75*	89	84	57
Oc1ccc(N=Cc2ccc(O)c(O)c2)cc1	0	61	2	49*	6	59	59*	-3	89	86	88	89	81
O=[N+]([O-])c1ccc(COc2ccccc2/C=N/O)cc1	22*	73	1	91	9	89	89*	0	106	107	105	108	99
Cc1cc[n+]2n1CC(O)C2 (stereo unspecified)	.	.	.	.	.	.	.	2	103	97	101	103	85
COc1cc(/C=N/NC(=O)Cn2ccc(C(F)(F)F)n2)cc(OC)c1OC	14*	20*	2	23*	14	31*	.	0	104	98	105	100	94
Cc1cc(Cl)c(S(=O)(=O)N2CCN(c3ccccn3)CC2)cc1OCC(N)=O	100	104	8	104	11	102	.	.	.	.	.	.	.
CCOC(=O)C1C(=O)C=C(/C=C/c2ccc(N(C)C)cc2)CC1c1ccccc1 (stereo unspecified)	122	108	16	102	23	106	.	.	.	.	.	.	.
COCCCn1c(-c2ccc(Cl)cc2)n[nH]c1=S	.	.	.	.	33	.	.	2	99	109	96	101	99
COc1cccc(Oc2cn[nH]c2-c2ccc(OC)cc2O)c1	107	93	187*	281*[activator]	28	133	133*	.	.	.	.	.	.
COc1ccc(OCC(=O)N2CCN(c3nnc(-c4ccccc4)c4ccccc34)CC2)cc1	8.3*	22*	-1	15*	18	12*	.	-1	111	120	115	115	99
CSC1=NSC2=NC(=O)/C(=C/c3coc4ccccc4c3=O)C(=N)N12	200	92	94*	174*[activator]	13	150	150*	.	.	.	.	.	.
